Results filed as inconclusive are left out. A call without a number means that no potency is given here. Values without a mark were called inactive. Active and inactive are the calls of the source. Calls follow the shape of the dose curve; as a rule, active = well fitted inhibition curve with a large enough effect; inconclusive = small, poorly fitted or top-dose-only effect; inactive = flat fitted curve, though single readings scatter.

The subject of experiment [1] is HaCat. Nature of the experiment: Cytotoxic Profiling of Annotated Libraries Using Quantitative High-Throughput Screening (AID 1296008). Also: potency is read from the fitted curve at half-maximal effect. Particulars: Five cell lines viability, CellTiter-Glo ATP luminescence, 48-72 h; max response: hits give low values. The essentials:
(§1)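 Cytotoxicity was measured as CellTiter-Glo ATP luminescence, read after 10 min at room temperature. Compound treatment of the cells lasted 48 or 72 hr at 37 degrees Celsius in a qHTS format.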
On the technique in general: Cellular ATP, detected with luciferase, serves as a proxy for viable cell number.

The test system of the next experiment is KB-3-1. The experiment is described as above. Particulars: Five cell lines viability, CellTiter-Glo ATP luminescence, 48-72 h; max response: hits give low values. The essentials:
as §1

For a further experiment, the system named is NIH3T3. Described as above. Particulars: Five cell lines viability, CellTiter-Glo ATP luminescence, 48-72 h; max response: hits give low values. The essentials:
as §1

Experiment [2] has as its system HACAT. Put plainly: qHTS assay to identify novel small-molecules to repurpose for Merkel cell carcinoma treatment (AID 1296009). Particulars: MCC and control cell lines, CellTiter-Glo viability, 72 h; series mostly up to 44.8 µM. The essentials:
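After compound transfer in DMSO, plates were kept 72 hr at 37 degree celsius. Luminescent ATP signal from CellTiter-Glo served as viability measure, normalized against DMSO and no-cell controls.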
Also: nearly all actives have a fitted effect of over 60% in size.

Take `CC(C)=CCC/C(C)=C/CO[C@@H]1O[C@H](CO)[C@@H](O)[C@H](O)[C@H]1O`: the compound was classed as inactive in the experiment with HaCat [1] and in the experiment on KB-3-1. Besides, the max response with NIH3T3 was -9.17%. Besides, the Potency result in the experiment with HACAT [2] was “inactive”.
In the case of `O=C1NC(Cc2c[nH]c3ccccc23)C(=O)NC1Cc1cnc[nH]1` (stereo unspecified), the call in the experiment with HaCat [1] and in the experiment on KB-3-1 was inactive. The max response in the experiment with NIH3T3 is 3.67%. Further, the Potency result in the experiment with HACAT [2] was “inactive”.
Consider `COc1cc(OC)c(/C=C/S(=O)(=O)Cc2ccc(OC)c(NCC(=O)O)c2)c(OC)c1`, for which the compound was called inactive in the experiment on HaCat [1]. The Potency with KB-3-1 was 206 nM (active); in the experiment with NIH3T3, 146 nM (active). For the same compound, the Potency result with HACAT [2] is “inactive”.
For `CC(C)S(=O)(=O)N[C@H]1CCOC[C@@H]1c1ccc(-c2ccc(C#N)s2)cc1`, the outcome in the experiment with HaCat [1] and with KB-3-1 was inactive. The max response in the experiment on NIH3T3 was -6.39%. The Potency result with HACAT [2] is “inactive”.
Take `COc1ncc2cc(C(=O)Nc3cc(C(=O)NCc4cccc(Cl)c4)ccc3Cl)c(=O)[nH]c2n1`: in the experiment on HaCat [1], the compound was classed as inactive. Besides, the Potency in the experiment on KB-3-1 is 4110 nM (active). Besides, in the experiment on NIH3T3, the max response was -0.237%. The Potency entry in the experiment on HACAT [2] is “inactive”.
With `C[C@@]12CC[C@@H]3[C@@](CC[C@H]4[C@@]3(C)CCC[C@@]4(C)C(=O)O)(CC1=O)C2`, the outcome in the experiment with HaCat [1] was inactive. Also, the max response with KB-3-1 is 1.35%; in the experiment on NIH3T3, -5.17%. Further, the Potency entry in the experiment with HACAT [2] is “inactive”.
In the case of `COC(=O)C1=CO[C@@H](O[C@@H]2O[C@H](CO)[C@@H](O)[C@H](O)[C@H]2O)[C@H]2[C@@H]1C=C[C@@]21C=C([C@H](C)O)C(=O)O1`, the outcome in the experiment on HaCat [1] and in the experiment on KB-3-1 was inactive. Also, the max response in the experiment with NIH3T3 was 3.5%. The Potency result in the experiment on HACAT [2] was “inactive”.
Turning to `CC(C)(O)C1CCC(C)(C2CCC3(C)C4CCC5C(C)(C(=O)OC6OC(CO)C(O)C(O)C6O)C(O)CC(O)C56CC46CCC23C)O1` (stereo unspecified), the result with HaCat [1] was inactive. Besides, the max response with KB-3-1 was -9.11%; in the experiment on NIH3T3 it was -1.85%. The Potency entry with HACAT [2] was “inactive”.
In the case of `N#Cc1cc(F)cc(-c2nc(-c3ccccn3)no2)c1`, the outcome in the experiment on HaCat [1] was inactive. Moreover, the results for the max response in the experiment with KB-3-1 and in the experiment on NIH3T3 were -6.38% and -10.9%, respectively. Moreover, the Potency entry in the experiment on HACAT [2] is “inactive”.

The values above are taken from PubChem BioAssay (NCATS).
